The whole screen tested about 370,000 compounds, of which about 4,800 (1.3%) were called active. Many of the other results were omitted from the sample, so actives are more common in it than they were. Unmarked numbers belong to inactive results.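 How the source made its calls: active means inhibition above about 21% made by adding two undisclosed values (limit read from the data); inactive means the rest.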
The compounds below were run against Protein arginine N-methyltransferase 1 (Homo sapiens) (UniProt Q99873) (assay: PRMT1 methyltransferase inhibitors, primary screen, biochemical, fluorescence polarization (AID 652257)). Settings: recombinant PRMT1, activity-based probe fluorescence polarization; at 2.79 µM; active compounds read high.
Protein arginine N-methyltransferase 1 (Homo sapiens), sequence (Q99873 whole entry, looked up): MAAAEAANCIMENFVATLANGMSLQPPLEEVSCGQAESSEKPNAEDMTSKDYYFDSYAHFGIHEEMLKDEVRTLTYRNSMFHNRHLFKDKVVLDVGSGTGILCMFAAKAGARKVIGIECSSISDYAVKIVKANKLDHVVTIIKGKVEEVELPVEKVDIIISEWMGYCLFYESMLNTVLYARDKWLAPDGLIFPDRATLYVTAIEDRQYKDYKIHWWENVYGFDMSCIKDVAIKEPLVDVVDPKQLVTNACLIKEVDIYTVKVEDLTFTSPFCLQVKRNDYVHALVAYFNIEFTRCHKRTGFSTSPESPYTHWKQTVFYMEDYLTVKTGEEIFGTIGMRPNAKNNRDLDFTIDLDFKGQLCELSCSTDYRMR

Structure (SMILES) | inhibition
CCOc1ccc(-c2cc(C)[n+](CCN(CC)CC)c(-c3ccc(OCC)cc3)c2)cc1 | 4.49%
COc1cc2nc(N3CCN(C(=O)[C@@H]4CCCO4)CC3)nc(N)c2cc1OC | -2.88%
COP(=O)(OC)C(NC(=O)c1ccc(C)cc1)C(Cl)(Cl)Cl (centres undefined) | 1.17%
CO[C@H]([C@H](C)/C=C/N(C)C=O)[C@@H](C)C(=O)CC[C@H](C)[C@H](O)[C@H](C)[C@H]1OC(=O)/C=C/C(C)=C/[C@H](O)[C@H](OC)C[C@@H]2C=CC[C@@H](C[C@H](OC)[C@@]3(CO3)[C@@H](OC)C[C@@H](OC)[C@@H]1C)O2 | 1.29%
CC(C)CN1CCN(Cc2ccccc2C(F)(F)F)CC1CCO (centres undefined) | 0.64%
CCN(CC)C(=O)[C@@H]1C=C2c3cccc4[nH]c(Br)c(c34)C[C@H]2N(C)C1 | 9.48%
COc1ccc2c(c1)NP(=S)(c1ccccc1)N2 (centres undefined) | 14.7%
CCOC(=O)CC(SP1(=S)OCC2(CCCCO2)C(C2CCCCO2)O1)C(=O)OCC (centres undefined) | 55.3% (active)
CC1C2Cn3c(nc4ccccc43)C1N(C)O2 (centres undefined) | 1%
COC(=O)C1=C(c2cc3ccccc3s2)C[C@@H]2CC[C@H]1N2C(=O)NCc1cccc2ccccc12 | -3.89%
COc1cc(OC)cc(C(=O)NCCN2CCC3(CC2)C(=O)NCN3c2ccccc2)c1 | 1.49%
C=CCN1C(=O)NC(=O)/C(=C/c2ccc(OCC(=O)Nc3ccc(C)cc3)cc2)C1=O | 2.43%
Brc1ccc2c(c1)CNCc1cnnn1-2 | -6.53%
CCC(=NCCc1ccccc1)c1c(O)n(C2CCCCC2)c(=O)[nH]c1=O | -0.77%
Oc1cc2c(cc1CN1CCN(c3ccccc3)CC1)OCO2 | 24.3% (active)
Cc1ccc2c(c1)=C/C(=C\c1c(O)[nH]c(=O)[nH]c1=O)C(=O)N=2 | 7.2%
c1ccc(N2Cc3ccccc3-n3nncc3C2)nc1 | -1.49%
CS(=O)(=O)N1CCC2CCNC2C1 (centres undefined) | -2.72%
O=C(COC(=O)Cc1ccccc1)Nc1ccc(F)cc1 | -1.27%
Cc1ccc(-n2c(C)cc(/C=C3\C(=O)NC(=O)N(C)C3=O)c2C)cc1C | 2.43%
O=C(O)COc1ccccc1/C=C1\C(=O)NC(=O)N(CCC2=CCCCC2)C1=O | 21.6% (active)
COc1ccccc1NC(=O)N1C[C@@H]2C[C@@H](C1)c1cccc(=O)n1C2 | 1.82%
COP(=O)(NS(=O)(=O)c1ccccc1)OC | -6.51%
COP(=O)(Sc1ccccc1)C(Cc1ccccc1)NC(=O)OCc1ccccc1 (centres undefined) | 15.9%
O=C1NC(=O)N(Cc2ccco2)C(=O)/C1=C\c1ccc(-c2ccc(F)cc2)o1 | 25% (active)
COc1ccc(CCn2c(O)c(C=NC3CC3)c(=O)[nH]c2=O)cc1OC | 0.57%
O=C1N=c2ccccc2=C/C1=C\c1c(O)[nH]c(=S)[nH]c1=O | 51.8% (active)
Cc1c(Oc2cc(NN3CCCCC3)c([N+](=O)[O-])cc2[N+](=O)[O-])cccc1[N+](=O)[O-] | 0.33%
COc1ccccc1N=Nc1c(O)[nH]c(=S)[nH]c1=O | -3.43%
